# BoNT-F LC inh – blocks Botulinum neurotoxin F light chain protease. AID 588497. hit rate 0.22% among 360,000. inhibition, % at 10 µM. Multiplex microsphere protease cleavage assay, flow cytometry; in the data active = inhibition above about 35%, passing the limit was not always enough; inconclusive = no clear call, values can overlap the other calls
# BoNT A protease – BoNT A light chain protease inhibition; AID 588499; inhibition, % at 10 µM; hit rate 0.17% among 360,000; multiplex microsphere protease substrate cleavage, flow cytometry
# Bead autofluor – flagged as autofluorescent in microsphere protease counterscreen. fluorescence intensity (test concentration not listed). hit rate 3.1% among 360,000. AID 624483. compound autofluorescence counterscreen, microsphere flow cytometry; active compounds read high; in the data active = fluorescence intensity above about 16000; inconclusive = no clear call, values can overlap the other calls
# Anthrax LF inh2 – blocks Bacillus anthracis lethal factor protease. inhibition, % at 10 µM. P15917. hit rate 0.12% among 360,000. multiplex microsphere protease cleavage assay, LF
# Numbers stand for hits; n = inactive; u = inconclusive. Only some compounds are listed: those with a hit (about 3.5% of all), similar ones and a draw of the others. Cut-off read from the data, not from the text of the source, unless noted: active = inhibition above about 30%; inconclusive = no clear call, values can overlap the other calls; inactive = below that.
SMILES,BoNT-F LC inh,BoNT A protease,Bead autofluor,Anthrax LF inh2
O=C(NCCCN1CCN(Cc2ccccc2)CC1)c1nnc(Cc2c(F)cccc2Cl)o1,n,n,19523,n
COc1ccc(-c2[nH]c(-c3cccc(OC)c3)nc2SCC(=O)NCc2ccco2)cc1,n,n,n,n
O=C(Nc1ccccc1)C1Cc2c(-c3ccc4c(c3)OCO4)ccnc2O1 (stereo not drawn),n,n,n,n
COc1cc(/C=C2\N=C(C)OC2=O)cc(OC)c1OC,n,n,n,n
CCOC(=O)c1c(NC(=S)Nc2ccc(Cl)cc2)sc2c1CCN(C)C2,n,46.5,n,34.1
CN(C)CCN1CCN(C2CN(Cc3cn(Cc4ccc(F)cc4)nn3)S(=O)(=O)C2)CC1 (stereo not drawn),n,n,n,n
CCOc1ccc(CCNC(=O)CCS(=O)(=O)c2ccc(OC)cc2)cc1OCC,n,n,n,n
CN(C)CCCNC1=CC(=O)OC12CCCCC2,n,n,n,n
CS(=O)(=O)Nc1ccc(S(=O)(=O)NCCc2ccccc2)cc1,n,n,24049,n
CCc1ccc2cc(F)cc(F)c2n1,n,n,n,n
CC(=O)c1nn(-c2ccccc2)cc1C(=O)c1cccc(Br)c1,n,n,n,n
Cc1ccccc1NC(=O)c1ccc(C)c(S(=O)(=O)Nc2ccccn2)c1,n,n,18024,n
CCOC(=O)[C@@H]1[C@H]2COc3ccccc3[C@@H]2N2C(=O)N(c3ccccc3)C(=O)[C@]12C,n,n,n,n
CCOC(=O)C1=C(C)Nc2ncnn2C1/C=C/c1ccccc1 (stereo not drawn),n,n,20063,n
COc1ccc(C2CC(=O)CCN2S(=O)(=O)c2ccc(C)cc2)cc1 (stereo not drawn),n,n,n,n
COC(=O)CC1(c2ccccc2)C(=O)c2ccccc2C1=O,n,u,16568,n
CCc1ccc(CNCCNCC(C)O)cc1 (stereo not drawn),n,n,21353,n
Cc1ccccc1C(O)c1ccccn1 (stereo not drawn),n,n,24308,n
COc1cc(C(=O)NCCOc2ccc(C)c(C)c2)cc(OC)c1OC,n,n,n,n
O=C(CNC(=O)c1ccc(F)cc1)Nc1ccccc1C(F)(F)F,n,n,n,n
CCCC1=C(C(=O)OCC)C(/C=C/c2ccccc2)n2ncnc2N1 (stereo not drawn),n,u,21846,n
CCNc1ccc(Br)cc(C(=O)/C=C/c2c(Cl)cccc2Cl)c1=O,n,59,n,n
N=c1n(CCN2CCOCC2)c2ccccc2n1Cc1ccccc1Br,n,n,19620,n
O=C(/C=C/c1cc([N+](=O)[O-])ccc1OC(F)F)Nc1cccc2ccccc12,n,n,n,n
O=C1CC(c2ccccc2)CC2=C1CN(C1CCCCC1)CN2 (stereo not drawn),n,n,23766,n
SMILES,BoNT-F LC inh,BoNT A protease,Bead autofluor,Anthrax LF inh2
O=C(OCC(=O)c1c[nH]c2ccccc12)c1cncc(Br)c1,n,n,n,n
O=C1CSc2ccc(C(=O)NCCC3=CCCCC3)cc2N1,n,u,23017,n
CCC(=O)NCc1c(Cl)cccc1-n1cccc1,n,n,19934,n
CCc1nnc(NC(=O)CSc2nc(C)c3c(c2C#N)CCCC3)s1,n,n,n,n
O=C(Nc1ccc(Cl)cc1)N(Cc1cccnc1)Cc1ccco1,n,n,n,n
O=C(c1cccs1)N(Cc1ccccn1)Cc1ccco1,n,n,24079,n
CCc1ccccc1NC(=O)C1CCCC1,u,n,n,n
COc1ccc(-c2cn(CCc3c[nH]c4ccccc34)nn2)cc1,n,n,n,n
Cc1cc(Nc2ccc(Cl)cc2)nc(N)n1,n,n,21661,n
CC(C)CNC(=O)C(=O)NC1CCCC1,n,n,n,n
Cc1cc(C)c2c(=O)[nH]c(SCC(=O)N3CCCCC3)nc2n1,n,n,21909,n
Cc1cccnc1NC(=O)Nc1cccs1,n,u,22281,n
CCOC(=O)c1c(C)[nH]c(C)c1S(=O)(=O)N1CCCCC1,n,n,n,n
O=C1C=C(N(CCO)CCO)C2(CCCCC2)O1,n,u,22987,n
CC(=O)Nc1ccc(NC(=O)c2cc(C)nn2-c2ccccc2)cc1,n,u,22454,n
Cc1ccc(C)c(NC(=O)CN(C)C(=O)c2cc3c(s2)CCCCC3)c1,n,n,n,n
CCOc1ccc2nc(SCC(=O)N3CCCc4ccccc43)sc2c1,n,u,21324,n
COc1ccccc1NC(=O)Nc1ncccc1C,n,n,22096,n
CNc1n[nH]c(-c2ccccc2)n1,n,n,n,n
N#Cc1cnc(SCC(=O)Nc2ccccc2C(F)(F)F)nc1N,n,u,17110,n
CC(=O)c1ccc(OC(=O)COc2ccccc2Cl)cc1,u,n,32253,n
O=C(NCc1ccc(F)cc1)c1noc2c1CCCCC2,n,n,n,n
CCOc1ccc(-c2nnc(NC(=O)Cc3cc(OC)c(OC)c(OC)c3)o2)cc1,n,n,n,n
CC(c1ccccc1)N1CNc2c(c(=O)n(C)c(=O)n2C)C1 (stereo not drawn),n,n,n,n
Cc1ccc(CSc2ncnc3c2cnn3Cc2ccccc2)cc1C,n,n,21383,n
SMILES,BoNT-F LC inh,BoNT A protease,Bead autofluor,Anthrax LF inh2
O=C1C2CC=CCC2C(=O)N1c1ncn[nH]1 (stereo not drawn),n,n,16218,n
Cc1cccc2cc(C(c3nnnn3CC3CCCO3)N3CCOCC3)c(=O)[nH]c12 (stereo not drawn),n,u,18150,n
O=C(/C=C/c1cccs1)Nc1nc(-c2ccccc2)cs1,n,n,22955,n
COc1cccc(NC(=O)CCCCCN2C(=O)[C@@H]3Cc4ccccc4CN3C2=O)c1,n,n,n,n
CCOc1cc(NC(=S)Nc2cccc(OC)c2)c(OCC)cc1NC(=O)C1CC1,n,n,23099,n
CC(=O)Nc1ccc(NC(=O)c2ccnn2C)cc1,n,n,n,n
CC1(C)N=C(c2ccc(Cl)cc2)C(=O)N1,n,n,23886,n
O=c1ccc2c(ccc3ncccc32)o1,n,n,n,n
O=C(Oc1ccc2c(=O)c(Oc3ccc4ccccc4c3)coc2c1)c1cncc(Br)c1,35.7,n,n,n
COc1ccc(NC(=O)NCCN2CCc3ccccc3C2)cc1,n,n,n,n
O=C(Nc1ccc(C(F)(F)F)cc1Cl)c1ccc(Cn2cc(Br)cn2)o1,n,n,n,n

# Source: PubChem BioAssay
